{"source": "paper PMC7862700", "about": "“An all-to-all approach to the identification of sequence-specific readers for epigenetic DNA modifications on cytosine”", "experiment_in_all_cases": "DAPPL (digital affinity profiling via proximity ligation, sequencing); 10 mM Tris-HCl pH 7.5, 50 mM NaCl, 1 mM DTT, 4% glycerol, room temperature, 30 min; GST-TFs on glutathione beads, 16-mer random dsDNA library, 0.1% formaldehyde crosslink after washing; high values mean tight binding", "settings_in_all_cases": "protein: recombinant; tags: N-terminal GST; dsDNA, one strand shown", "key": {"ETV1": {"target": "ETV1 (Homo sapiens, UniProt P50549 1-477)", "sequence (P50549 whole entry, the tested form may be a part)": "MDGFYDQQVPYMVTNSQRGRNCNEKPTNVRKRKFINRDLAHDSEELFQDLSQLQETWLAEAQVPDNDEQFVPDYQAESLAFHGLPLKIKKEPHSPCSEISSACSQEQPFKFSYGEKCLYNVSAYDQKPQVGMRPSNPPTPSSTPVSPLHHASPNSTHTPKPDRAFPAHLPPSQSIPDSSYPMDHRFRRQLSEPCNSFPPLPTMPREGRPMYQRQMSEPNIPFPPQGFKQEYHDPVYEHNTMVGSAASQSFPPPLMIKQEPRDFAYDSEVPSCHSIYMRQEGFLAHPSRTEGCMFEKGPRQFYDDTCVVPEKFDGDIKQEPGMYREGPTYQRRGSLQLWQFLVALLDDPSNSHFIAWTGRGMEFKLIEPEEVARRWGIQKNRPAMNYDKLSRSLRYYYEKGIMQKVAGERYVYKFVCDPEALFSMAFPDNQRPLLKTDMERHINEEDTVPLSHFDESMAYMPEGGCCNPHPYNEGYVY", "method_in_brief": "(§1)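 GST fusions of human transcription factors were expressed in yeast and captured with glutathione beads. Once given DNA barcodes and pooled alongside a tag-only sample, they were incubated for 30 min at room temperature with 200 nmole of a random double-stranded 16-mer DNA library in Tris/NaCl/DTT/glycerol buffer, then washed, crosslinked (0.1% formaldehyde), proximity-ligated, PCR-amplified and sequenced on an Illumina NextSeq500. The binding signal of each hexamer is its read frequency for a factor divided by its frequency for the tag-only sample.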"}, "ERF": {"target": "T1, ERF (Homo sapiens, UniProt P50548 1-548)", "T1 sequence": "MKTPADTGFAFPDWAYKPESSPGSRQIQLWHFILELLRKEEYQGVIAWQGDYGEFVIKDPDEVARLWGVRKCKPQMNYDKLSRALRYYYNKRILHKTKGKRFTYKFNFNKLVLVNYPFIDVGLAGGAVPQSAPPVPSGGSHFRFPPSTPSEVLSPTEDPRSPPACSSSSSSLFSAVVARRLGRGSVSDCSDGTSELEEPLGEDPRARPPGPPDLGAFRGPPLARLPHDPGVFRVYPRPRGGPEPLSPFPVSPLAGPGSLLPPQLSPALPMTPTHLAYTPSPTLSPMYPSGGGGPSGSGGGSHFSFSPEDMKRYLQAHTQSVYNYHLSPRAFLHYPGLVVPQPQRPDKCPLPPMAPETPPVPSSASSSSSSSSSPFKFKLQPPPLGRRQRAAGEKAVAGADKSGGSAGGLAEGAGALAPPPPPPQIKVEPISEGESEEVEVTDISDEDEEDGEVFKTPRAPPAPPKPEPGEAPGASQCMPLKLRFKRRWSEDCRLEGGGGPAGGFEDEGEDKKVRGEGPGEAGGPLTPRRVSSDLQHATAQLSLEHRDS", "method_in_brief": "as §1"}, "ETV3L": {"target": "T2, ETV3L (Homo sapiens, UniProt Q6ZN32 1-361)", "T2 sequence": "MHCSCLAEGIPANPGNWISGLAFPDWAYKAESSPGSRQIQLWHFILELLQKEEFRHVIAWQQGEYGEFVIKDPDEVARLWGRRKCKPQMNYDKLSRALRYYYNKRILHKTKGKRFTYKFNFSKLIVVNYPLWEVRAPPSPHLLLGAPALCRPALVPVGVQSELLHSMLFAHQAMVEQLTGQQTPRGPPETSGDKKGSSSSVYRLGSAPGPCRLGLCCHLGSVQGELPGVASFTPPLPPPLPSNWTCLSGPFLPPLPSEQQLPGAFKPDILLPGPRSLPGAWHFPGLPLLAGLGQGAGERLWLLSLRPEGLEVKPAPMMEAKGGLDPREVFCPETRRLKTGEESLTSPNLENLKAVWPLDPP", "method_in_brief": "as §1"}, "ETS2": {"target": "T3, ETS2 (Homo sapiens, UniProt P15036 1-469)", "T3 sequence": "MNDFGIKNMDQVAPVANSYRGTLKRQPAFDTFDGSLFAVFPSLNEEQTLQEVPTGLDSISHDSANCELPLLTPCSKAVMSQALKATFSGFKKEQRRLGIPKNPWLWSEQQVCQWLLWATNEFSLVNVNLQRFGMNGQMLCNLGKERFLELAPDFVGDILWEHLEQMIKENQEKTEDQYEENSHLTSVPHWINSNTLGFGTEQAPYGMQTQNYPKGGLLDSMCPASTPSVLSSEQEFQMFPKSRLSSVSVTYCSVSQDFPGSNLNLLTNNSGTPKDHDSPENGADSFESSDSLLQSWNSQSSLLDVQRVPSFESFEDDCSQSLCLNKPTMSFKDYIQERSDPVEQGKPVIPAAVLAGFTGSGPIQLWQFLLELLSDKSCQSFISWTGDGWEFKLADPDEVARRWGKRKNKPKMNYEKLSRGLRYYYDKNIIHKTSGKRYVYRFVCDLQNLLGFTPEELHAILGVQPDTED", "method_in_brief": "as §1"}, "SPDEF": {"target": "T4, SPDEF (Homo sapiens, UniProt O95238 1-335)", "T4 sequence": "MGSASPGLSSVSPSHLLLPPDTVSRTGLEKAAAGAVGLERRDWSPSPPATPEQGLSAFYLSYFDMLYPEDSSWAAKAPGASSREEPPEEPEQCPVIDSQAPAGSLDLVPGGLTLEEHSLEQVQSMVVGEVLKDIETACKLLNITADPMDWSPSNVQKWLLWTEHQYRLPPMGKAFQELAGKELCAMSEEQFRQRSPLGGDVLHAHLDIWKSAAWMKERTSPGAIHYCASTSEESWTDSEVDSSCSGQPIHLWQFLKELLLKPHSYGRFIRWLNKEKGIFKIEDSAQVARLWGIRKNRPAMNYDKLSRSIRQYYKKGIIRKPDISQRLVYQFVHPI", "method_in_brief": "as §1"}, "ETV7": {"target": "T5, ETV7 (Homo sapiens, UniProt Q9Y603 1-341)", "T5 sequence": "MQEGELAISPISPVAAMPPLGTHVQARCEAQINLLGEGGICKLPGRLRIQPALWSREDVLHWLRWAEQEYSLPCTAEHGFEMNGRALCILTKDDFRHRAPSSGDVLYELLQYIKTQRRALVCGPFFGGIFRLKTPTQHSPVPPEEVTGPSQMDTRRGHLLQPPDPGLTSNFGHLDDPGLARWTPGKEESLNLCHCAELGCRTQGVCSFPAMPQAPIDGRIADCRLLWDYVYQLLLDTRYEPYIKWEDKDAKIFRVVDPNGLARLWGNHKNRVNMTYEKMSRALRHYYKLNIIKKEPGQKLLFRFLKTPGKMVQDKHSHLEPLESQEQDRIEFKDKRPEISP", "method_in_brief": "as §1"}, "ELF5": {"target": "T6, ELF5 (Homo sapiens, UniProt Q9UKW6-2 1-255)", "T6 sequence": "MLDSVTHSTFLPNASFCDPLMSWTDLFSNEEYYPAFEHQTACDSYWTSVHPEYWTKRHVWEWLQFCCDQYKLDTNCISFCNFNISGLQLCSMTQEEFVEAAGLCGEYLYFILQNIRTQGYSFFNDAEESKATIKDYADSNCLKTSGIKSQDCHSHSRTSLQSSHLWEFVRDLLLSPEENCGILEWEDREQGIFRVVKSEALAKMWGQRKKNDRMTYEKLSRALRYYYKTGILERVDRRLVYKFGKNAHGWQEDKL", "method_in_brief": "as §1"}, "ETV3": {"target": "T7, ETV3 (Homo sapiens, UniProt P41162-2 1-143)", "T7 sequence": "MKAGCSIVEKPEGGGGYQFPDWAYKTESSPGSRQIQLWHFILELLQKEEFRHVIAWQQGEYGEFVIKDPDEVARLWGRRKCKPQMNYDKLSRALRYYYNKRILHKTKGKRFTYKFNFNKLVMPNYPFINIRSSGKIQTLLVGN", "method_in_brief": "as §1"}, "ETV6": {"target": "ETV6 (Homo sapiens, UniProt P41212 1-452)", "sequence (P41212 whole entry)": "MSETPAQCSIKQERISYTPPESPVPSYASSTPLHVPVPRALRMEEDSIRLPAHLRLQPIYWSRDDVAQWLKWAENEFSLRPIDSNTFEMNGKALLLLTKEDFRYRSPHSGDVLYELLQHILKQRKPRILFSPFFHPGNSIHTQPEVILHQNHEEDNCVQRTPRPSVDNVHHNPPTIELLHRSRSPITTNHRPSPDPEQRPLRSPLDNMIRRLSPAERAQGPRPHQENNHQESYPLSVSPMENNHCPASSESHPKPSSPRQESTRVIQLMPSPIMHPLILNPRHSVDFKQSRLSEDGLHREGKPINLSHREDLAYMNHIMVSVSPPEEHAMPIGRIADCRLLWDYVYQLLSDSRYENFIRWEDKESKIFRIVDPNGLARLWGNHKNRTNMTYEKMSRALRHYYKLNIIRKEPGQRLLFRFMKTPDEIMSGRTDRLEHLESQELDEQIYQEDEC", "method_in_brief": "as §1"}}}
{"sequence": "TTTTTC", "values": [{"measurement": "binding signal", "setting": "ETV1", "value": "1.21 fold enrichment (6-mer frequency, TF over GST control)"}, {"measurement": "binding signal", "setting": "ERF", "value": "1.16 fold enrichment (6-mer frequency, TF over GST control)"}, {"measurement": "binding signal", "setting": "ETV3L", "value": "1.34 fold enrichment (6-mer frequency, TF over GST control)"}, {"measurement": "binding signal", "setting": "ETS2", "value": "1.17 fold enrichment (6-mer frequency, TF over GST control)"}, {"measurement": "binding signal", "setting": "SPDEF", "value": "1.21 fold enrichment (6-mer frequency, TF over GST control)"}, {"measurement": "binding signal", "setting": "ETV7", "value": "1.23 fold enrichment (6-mer frequency, TF over GST control)"}, {"measurement": "binding signal", "setting": "ELF5", "value": "1.37 fold enrichment (6-mer frequency, TF over GST control)"}, {"measurement": "binding signal", "setting": "ETV3", "value": "1.25 fold enrichment (6-mer frequency, TF over GST control)"}, {"measurement": "binding signal", "setting": "ETV6", "value": "1.15 fold enrichment (6-mer frequency, TF over GST control)"}]}
